From PubChem BioAssay (Tox21)
Records with an inconclusive call do not appear. Calls of active or inactive are those of the source. Unless noted, calls come from the whole dose curve; as a rule, active = well fitted curve in the direction sought with a large enough effect in the repeat runs; inconclusive = weak or mixed curves; inactive = no such curve, though single readings can be large; an effect the other way counts as inactive or inconclusive.

Columns and labels:
[1] = qHTS assay to identify small molecule antagonists of the glucocorticoid receptor (GR) signaling pathway - cell viability counter screen (AID 720693); note: nearly all actives have a fitted effect of over 55% in size
[2] = qHTS assay for identifying genotoxic compounds that show differential cytotoxicity against isogenic chicken DT40 cell lines with known DNA damage response pathways - wild type cell line (AID 743012); note: nearly all actives have a fitted effect of over 60% in size; note: potency is the fitted concentration of half-maximal effect
How it was run: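 Quantitative HTS on parental DT40 cells: 40 h compound treatment at 37 C/5% CO2, with viability then determined by CellTiter-Glo luminescence. Values serve as the DNA repair-proficient reference for differential cytotoxicity.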

[3] = qHTS assay for identifying genotoxic compounds that show differential cytotoxicity against isogenic chicken DT40 cell lines with known DNA damage response pathways - Rev3 mutant cell line (AID 743014); note: nearly all actives have a fitted effect of over 55% in size; note: potency is the fitted concentration of half-maximal effect
[4] = qHTS assay to identify small molecule antagonists of the androgen receptor (AR) signaling pathway - cell viability counter screen (AID 743033; note: nearly all actives have a fitted effect of over 45% in size)
[5] = qHTS assay to identify small molecule antagonists of the androgen receptor (AR) signaling pathway using the MDA cell line - cell viability counter screen (AID 743041; note: nearly all actives have a fitted effect of over 45% in size)
How it was run: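 MDA-kb2 AR-luc human breast carcinoma cells (MMTV-luciferase, AR/GR responsive) were treated with compounds plus R1881 agonist for 16 h at 37 °C. Viability was read as CellTiter-Fluor fluorescence in the same wells as the reporter assay.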

[6] = qHTS assay to identify small molecule antagonists of the thyroid receptor (TR) signaling pathway - cell viability counter screen (AID 743064); note: nearly all actives have a fitted effect of over 50% in size
How it was run: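 In rat pituitary GH3.TRE-Luc reporter cells co-exposed to compound and 1 nM T3 for 23.5 h, cytotoxicity was assessed with CellTiter-Fluor in the same wells, read by fluorescence.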

[7] = qHTS assay to identify small molecule antagonists of the thyroid receptor (TR) signaling pathway (AID 743065); note: series mostly up to about 70 µM; nearly all actives have a fitted effect of over 55% in size
How it was run: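 GH3.TRE-Luc rat pituitary cells carrying two TR response elements driving luciferase were plated for 4 h, given compound plus 1 nM T3 (final), and incubated 23.5 h at 37 C. ONE-Glo luminescence measured reporter inhibition; CellTiter-Fluor fluorescence tracked cytotoxicity.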

[8] = test system: thyroid hormone receptor (rat, GH3 cells); test: qHTS assay to identify small molecule agonists of the thyroid receptor (TR) signaling pathway (AID 743066; calls by dose curve)
[9] = molecular target: Estrogen receptor (Homo sapiens) (UniProt P03372); test: qHTS assay to identify small molecule antagonists of the estrogen receptor alpha (ER-alpha) signaling pathway (AID 743069; active = well fitted curve in the direction sought with a large enough effect in the signal ratio in the repeat runs, not every such curve was filed as active; the % refers to the signal ratio)
Chain of Estrogen receptor (Homo sapiens) (P03372 whole entry, looked up): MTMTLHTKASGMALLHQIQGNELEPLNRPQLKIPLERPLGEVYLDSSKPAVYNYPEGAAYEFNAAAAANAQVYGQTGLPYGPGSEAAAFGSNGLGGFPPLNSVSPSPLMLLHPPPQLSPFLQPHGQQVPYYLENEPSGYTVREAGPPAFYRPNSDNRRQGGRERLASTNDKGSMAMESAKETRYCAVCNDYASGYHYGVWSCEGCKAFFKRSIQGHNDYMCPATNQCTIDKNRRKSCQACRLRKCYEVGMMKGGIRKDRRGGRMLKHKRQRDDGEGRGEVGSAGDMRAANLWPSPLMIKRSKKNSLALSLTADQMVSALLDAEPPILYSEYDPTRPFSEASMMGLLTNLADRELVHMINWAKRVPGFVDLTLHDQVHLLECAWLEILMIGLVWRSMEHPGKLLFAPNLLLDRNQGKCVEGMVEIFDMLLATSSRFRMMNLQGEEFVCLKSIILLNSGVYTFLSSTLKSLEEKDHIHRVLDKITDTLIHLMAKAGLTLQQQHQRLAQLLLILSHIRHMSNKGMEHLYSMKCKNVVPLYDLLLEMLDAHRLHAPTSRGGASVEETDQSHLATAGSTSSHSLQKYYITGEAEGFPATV
How it was run: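 HEK293 cells stably carrying an ER-alpha-UAS-bla beta-lactamase reporter were pre-cultured overnight in 2% charcoal-stripped FBS medium. Test compounds in DMSO were added together with 17beta-estradiol for 18 hr at 37C. Read-out was fluorescence after 2 hr with LiveBLAzer B/G FRET substrate at room temperature.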

[10] = qHTS assay to identify small molecule antagonists of the estrogen receptor alpha (ER-alpha) signaling pathway - cell viability counter screen (AID 743074; calls by dose curve; note: nearly all actives have a fitted effect of over 45% in size)
[11] = molecular target: Estrogen receptor (Homo sapiens) (UniProt P03372); test: qHTS assay to identify small molecule agonists of the estrogen receptor alpha (ER-alpha) signaling pathway (AID 743075; calls by dose curve)
[12] = molecular target: Estrogen receptor (Homo sapiens) (UniProt P03372); test: qHTS assay to identify small molecule agonists of the estrogen receptor alpha (ER-alpha) signaling pathway using the BG1 cell line (AID 743079); note: nearly all actives have a fitted effect of over 20% in size
[13] = qHTS assay to identify small molecule antagonists of the estrogen receptor alpha (ER-alpha) signaling pathway using the BG1 cell line (AID 743080; calls by dose curve;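 note: BG1 cells stimulated with 17beta-estradiol alongside compound; series mostly up to about 70 µM; nearly all actives have a fitted effect of over 25% in size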)
How it was run: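 Luminescence from a 4×ERE-luciferase reporter in BG1-Luc-4E2 cells served as read-out. Cells, pre-cultured 5 days in stripped-serum phenol-red-free medium, were exposed to compound with 17beta-estradiol co-stimulation for 21.5 h at 37 C.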

[14] = qHTS assay to identify small molecule antagonists of the estrogen receptor alpha (ER-alpha) signaling pathway using the BG1 cell line - cell viability counter screen (AID 743081);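 note: compound given together with 17beta-estradiol as the ER stimulus; series mostly up to about 70 µM; nearly all actives have a fitted effect of over 45% in size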
[15] = molecular target: Aromatase (Homo sapiens) (UniProt P11511); test: qHTS assay to identify aromatase inhibitors (AID 743083); note: series mostly up to about 70 µM; nearly all actives have a fitted effect of over 55% in size
Chain of Aromatase (Homo sapiens) (P11511 whole entry, looked up): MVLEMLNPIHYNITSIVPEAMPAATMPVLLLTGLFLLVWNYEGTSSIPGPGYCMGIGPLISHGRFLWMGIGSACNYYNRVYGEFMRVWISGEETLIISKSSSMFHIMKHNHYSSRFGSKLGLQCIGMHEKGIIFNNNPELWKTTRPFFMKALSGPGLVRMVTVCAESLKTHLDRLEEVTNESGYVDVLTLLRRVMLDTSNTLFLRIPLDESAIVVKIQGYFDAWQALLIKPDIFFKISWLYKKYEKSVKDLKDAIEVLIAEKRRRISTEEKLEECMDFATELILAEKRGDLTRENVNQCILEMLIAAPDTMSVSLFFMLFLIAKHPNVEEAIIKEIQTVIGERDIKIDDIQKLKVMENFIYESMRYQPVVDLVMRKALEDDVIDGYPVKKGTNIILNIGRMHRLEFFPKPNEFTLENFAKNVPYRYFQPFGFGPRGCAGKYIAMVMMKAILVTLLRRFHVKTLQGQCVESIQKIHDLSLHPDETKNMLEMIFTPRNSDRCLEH

[16] = qHTS assay to identify aromatase inhibitors - cell viability counter screen (AID 743084)
[17] = molecular target: Androgen receptor (Homo sapiens) (UniProt P10275); test: qHTS assay to identify small molecule antagonists of the androgen receptor (AR) signaling pathway (AID 743035; active = well fitted inhibition curve with a large enough effect in the signal ratio in the repeat runs, not every such curve was filed as active; the % refers to the signal ratio)
Chain of Androgen receptor (Homo sapiens) (P10275 whole entry, looked up): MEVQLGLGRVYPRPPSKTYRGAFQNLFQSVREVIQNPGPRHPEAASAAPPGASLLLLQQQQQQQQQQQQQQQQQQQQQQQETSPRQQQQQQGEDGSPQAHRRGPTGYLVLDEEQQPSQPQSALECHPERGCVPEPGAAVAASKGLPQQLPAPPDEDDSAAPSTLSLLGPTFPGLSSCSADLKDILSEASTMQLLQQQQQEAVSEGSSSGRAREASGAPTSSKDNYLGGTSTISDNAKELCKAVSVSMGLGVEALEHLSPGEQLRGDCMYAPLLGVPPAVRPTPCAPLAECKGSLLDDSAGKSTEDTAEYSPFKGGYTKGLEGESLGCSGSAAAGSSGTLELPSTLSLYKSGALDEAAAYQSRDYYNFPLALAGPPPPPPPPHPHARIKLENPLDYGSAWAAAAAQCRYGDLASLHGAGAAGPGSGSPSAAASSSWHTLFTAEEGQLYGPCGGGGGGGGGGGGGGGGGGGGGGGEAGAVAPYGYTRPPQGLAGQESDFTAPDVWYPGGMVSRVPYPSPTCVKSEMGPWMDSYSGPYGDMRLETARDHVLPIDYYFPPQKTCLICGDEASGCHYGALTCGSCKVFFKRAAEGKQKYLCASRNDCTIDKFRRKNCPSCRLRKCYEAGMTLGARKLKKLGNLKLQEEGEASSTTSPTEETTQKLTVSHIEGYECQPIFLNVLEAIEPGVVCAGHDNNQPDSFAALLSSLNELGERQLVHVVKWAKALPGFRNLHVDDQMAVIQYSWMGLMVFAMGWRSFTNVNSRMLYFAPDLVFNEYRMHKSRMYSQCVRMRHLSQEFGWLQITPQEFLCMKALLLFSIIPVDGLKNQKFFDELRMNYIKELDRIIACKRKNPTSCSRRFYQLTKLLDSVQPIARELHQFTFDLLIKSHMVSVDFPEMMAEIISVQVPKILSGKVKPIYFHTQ
How it was run: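 Cell line: GeneBLAzer AR-UAS-bla GripTite (HEK293). Stimulus: R1881 added after compound. Exposure: 16 h, 37C, 5% CO2. Readout: LiveBLAzer B/G FRET fluorescence after 2 h at room temperature.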

[18] = molecular target: Androgen receptor (Homo sapiens) (UniProt P10275); test: qHTS assay to identify small molecule agonists of the androgen receptor (AR) signaling pathway (AID 743036; active = well fitted activation curve with a large enough effect in the signal ratio in the repeat runs, with a control signal flat, not every such curve was filed as active; the % refers to the signal ratio)
How it was run: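 Cell-based FRET reporter assay: HEK293 line with a UAS-beta-lactamase construct, compounds added in DMSO, 16 h exposure at 37C, then 2 h substrate step at room temperature and fluorescence intensity read.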

[19] = molecular target: Androgen receptor (Homo sapiens) (UniProt P10275); test: qHTS assay to identify small molecule antagonists of the androgen receptor (AR) signaling pathway using the MDA cell line (AID 743042; note: nearly all actives have a fitted effect of over 55% in size)
How it was run: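 MDA-kb2 cells (human breast carcinoma, stably carrying an MMTV-luciferase reporter responsive to AR and GR) were plated at 3,000 cells/well and preincubated 5 hr at 37C, then given compound plus R1881 agonist for 16 h. ONE-Glo luminescence was read.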

[20] = qHTS assay for identifying genotoxic compounds that show differential cytotoxicity against isogenic chicken DT40 cell lines with known DNA damage response pathways - Rad54/Ku70 mutant cell line (AID 743015); note: nearly all actives have a fitted effect of over 60% in size; note: potency is the fitted concentration of half-maximal effect

Measured: Potency

O=Cc1ccc(F)c(Br)c1
not listed: [17] | [18] | [19] | [20]
inactive: all other assays above

CC(=O)OC(C)OC(C)=O
active: [3] 70.7 µM
not listed: [9] | [11] | [12] | [13] | [20]
inactive: all other assays above

OCCN(CCO)c1ccccc1
not listed: [3] | [5] | [12]
inactive: all other assays above

COc1cc(Cl)ccc1Cl
not listed: [3] | [9] | [11] | [12] | [13] | [17] | [18] | [19]
inactive: all other assays above

CC(C)(CO)[C@@H](O)C(=O)NCCC(=O)O
not listed: [3] | [17] | [18] | [19]
inactive: all other assays above

CC(=O)OC1C2(C)CCC(C2)C1(C)C (stereo not given)
not listed: [17] | [18] | [19] | [20]
inactive: all other assays above

CC(C)C(=O)OC/C=C/c1ccccc1
not listed: [3] | [17] | [18] | [19]
inactive: all other assays above

Cc1cc2nc(N)sc2cc1C
active: [2] 61.7 µM | [3] 55 µM
not listed: [9] | [11] | [12] | [13] | [17] | [18] | [20]
inactive: all other assays above

CC1=C(CC(=O)O)c2cc(F)ccc2/C1=C\c1ccc(S(C)(=O)=O)cc1
not listed: [3] | [18]
inactive: all other assays above

O=C(O)[C@@H](O)[C@H](O)[C@H](O)[C@@H](O)C(=O)O
not listed: [3] | [9] | [11] | [12] | [13] | [17] | [18] | [19]
inactive: all other assays above

Cc1ncc(CO)c(CN)c1O
not listed: [3] | [12]
inactive: all other assays above

CCCNC(C)C(=O)Nc1c(C)csc1C(=O)OC (stereo not given)
not listed: [3] | [17] | [18] | [19]
inactive: all other assays above

CCN(CC)C(=O)N(CC)CC
not listed: [3] | [9] | [11] | [12] | [13] | [17] | [18] | [19]
inactive: all other assays above

OCCN(CCO)CCN(CCO)CCO
not listed: [3] | [12] | [18]
inactive: all other assays above

CC/C=C\CCOC(=O)C(C)C
not listed: [3] | [17] | [18] | [19]
inactive: all other assays above

C=CC(C)(O)CC/C=C(\C)CCC=C(C)C (stereo not given)
not listed: [3] | [9] | [11] | [12] | [13] | [17] | [18] | [19]
inactive: all other assays above

COc1ccccc1OCC(O)COC(N)=O (stereo not given)
not listed: [3] | [14] | [17] | [18] | [19]
inactive: all other assays above

CC1(C)O[C@@H]2C[C@H]3[C@@H]4CCC5=CC(=O)CC[C@]5(C)[C@@]4(F)[C@@H](O)C[C@]3(C)[C@]2(C(=O)CCl)O1
not listed: [3] | [11] | [13] | [17] | [18] | [19]
inactive: all other assays above

CCOC(=O)C(Br)c1ccccc1 (stereo not given)
not listed: [3] | [17] | [18] | [19]
inactive: all other assays above

CCN1CC(CCN2CCOCC2)C(c2ccccc2)(c2ccccc2)C1=O (stereo not given)
not listed: [3] | [9] | [11] | [12] | [13] | [17] | [18] | [19]
inactive: all other assays above

COc1ccc(S(=O)(=O)Nc2nnc(CC(C)C)s2)cc1
not listed: [3] | [17] | [18] | [19]
inactive: all other assays above

CC(C)O
not listed: [3] | [17] | [18] | [19]
inactive: all other assays above

CN(CC1(C)CCCO1)S(=O)(=O)c1ccc(Cl)c(S(N)(=O)=O)c1 (stereo not given)
inactive: [1] | [2] | [20] | [4] | [5] | [6] | [7] | [8] | [10] | [15] | [16]

CC(C)NCC(O)COc1ccc(CCOCC2CC2)cc1 (stereo not given)
active: [2] 29.8 µM | [20] 29.8 µM
inactive: [1] | [4] | [5] | [6] | [8] | [10] | [14] | [15] | [16]

COC(=O)c1ccc2cc(C(=O)OC)ccc2c1
not listed: [2] | [17] | [18] | [19]
inactive: all other assays above

CCCCC(=O)O[C@]1(C(=O)CO)[C@H](C)C[C@H]2[C@@H]3CCC4=CC(=O)C=C[C@]4(C)[C@@]3(F)[C@@H](O)C[C@@]21C
active: [2] 26.6 µM
inactive: [1] | [5] | [6] | [8] | [10] | [11] | [12] | [14] | [15] | [16]

CC(C)CCCCCCc1ccc(OCCOCCO)cc1
not listed: [3] | [6] | [15] | [20]
inactive: all other assays above

CC1(O)CSC(C)(O)CS1 (stereo not given)
active: [3] 61.1 µM | [20] 61.1 µM
not listed: [2]
inactive: all other assays above

Cc1c(C(=O)NCCO)[n+](=O)c2ccccc2n1[O-]
not listed: [3] | [9] | [11] | [12] | [13] | [20]
inactive: all other assays above

CC(C)C[C@H](NC(=O)OCC1c2ccccc2-c2ccccc21)C(=O)O
inactive: [1] | [2] | [20] | [4] | [5] | [6] | [8] | [10] | [14] | [15] | [16]

C=C(C)C(=O)OCCOP(=O)(O)O
not listed: [2] | [12] | [17] | [18] | [19]
inactive: all other assays above

CC1(C)S[C@@H]2[C@H](NC(=O)C(C(=O)O)c3ccccc3)C(=O)N2[C@H]1C(=O)O (stereo not given in full)
not listed: [3] | [9] | [11] | [12] | [13] | [17] | [18] | [19]
inactive: all other assays above

CCNCCO
not listed: [3] | [9] | [11] | [12] | [13] | [17] | [18] | [19]
inactive: all other assays above

O=CCCc1ccccc1
inactive: [1] | [2] | [20] | [4] | [5] | [6] | [7] | [8] | [14] | [15] | [16]
